Measurements from PubChem BioAssay (NCATS).
Values joined by “and” are separate entries in the source; they are usually repeats but may differ in a detail not shown here. Equal entries are not always repeated. Records with an inconclusive call do not appear. Where a call stands in place of a potency, no number is given. Active and inactive are the calls of the source. Unless noted, calls come from the whole dose curve; as a rule, active = well fitted curve in the direction sought with a large enough effect; inconclusive = small, poorly fitted or top-dose-only effect, or another doubt; inactive = no such curve, though single readings can be large; an effect the other way counts as inactive or inconclusive.

What was measured:
[1] = biological target: Calcium and integrin-binding protein 1 (Homo sapiens) (UniProt Q99828); test: Primary qHTS for Identification of Calcium Integrin Binding Protein 1 (CIB1) Competitor (AID 1508620);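 note: GST tagged CIB1 binding a fluorescein labelled alphaIIb integrin peptide tracer; top concentration of the series differs between compounds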
Chain of Calcium and integrin-binding protein 1 (Homo sapiens) (Q99828 whole entry, looked up): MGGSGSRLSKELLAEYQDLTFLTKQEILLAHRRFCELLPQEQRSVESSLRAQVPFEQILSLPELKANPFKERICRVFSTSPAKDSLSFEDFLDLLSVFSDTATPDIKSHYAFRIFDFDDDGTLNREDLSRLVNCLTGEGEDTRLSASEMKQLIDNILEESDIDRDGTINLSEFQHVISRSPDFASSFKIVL
Procedure, shortened: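 Fluorescence polarization competition: GST-tagged CIB1 (1 uM final) preincubated with compound 15 min at room temperature, then FITC-labelled alphaIIb peptide (100 nM final) added. After 15 min at room temperature, polarization read at Ex 480/Em 540.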

[2] = Primary qHTS for small molecule stabilizers of the endoplasmic reticulum resident proteome: Secreted ER Calcium Modulated Protein (SERCaMP) assay (AID 1508630)
Procedure, shortened: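 GLuc-SERCaMP-expressing SH-SY5Y cells, pretreated 16 h with compound, are challenged with thapsigargin to empty ER calcium stores; after 4 h, coelenterazine is added directly to the medium and luminescence is imaged.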

[3] = Primary qHTS for inhibitors of nuclear receptor binding SET domain protein 2 (NSD2) in an isogenic RCH-ACV NSD2 p.E1099K mutant (9B) (AID 1645876); note: nearly all actives have a fitted effect of over 70% in size; note: potency is the fitted concentration of half-maximal effect
[4] = Primary qHTS for inhibitors of nuclear receptor binding SET domain protein 2 (NSD2) in an RCH-ACV wild type WT cells (2C) (AID 1645877); note: nearly all actives have a fitted effect of over 70% in size; note: potency is the fitted concentration of half-maximal effect
[5] = biological target: Cytochrome P450 2D6 (Homo sapiens) (UniProt P10635); test: Cytochrome P450 family 2 subfamily D member 6 (CYP2D6) small molecule antagonists: luciferase biochemical (cell-free) qHTS assay (AID 1645840; active = well fitted curve in the direction sought with a large enough effect in the repeat runs; an effect the other way counts as inactive or inconclusive; note: nearly all actives have a fitted effect of over 55% in size; note: potency is the fitted concentration of half-maximal effect)
Chain of Cytochrome P450 2D6 (Homo sapiens) (P10635 whole entry, looked up): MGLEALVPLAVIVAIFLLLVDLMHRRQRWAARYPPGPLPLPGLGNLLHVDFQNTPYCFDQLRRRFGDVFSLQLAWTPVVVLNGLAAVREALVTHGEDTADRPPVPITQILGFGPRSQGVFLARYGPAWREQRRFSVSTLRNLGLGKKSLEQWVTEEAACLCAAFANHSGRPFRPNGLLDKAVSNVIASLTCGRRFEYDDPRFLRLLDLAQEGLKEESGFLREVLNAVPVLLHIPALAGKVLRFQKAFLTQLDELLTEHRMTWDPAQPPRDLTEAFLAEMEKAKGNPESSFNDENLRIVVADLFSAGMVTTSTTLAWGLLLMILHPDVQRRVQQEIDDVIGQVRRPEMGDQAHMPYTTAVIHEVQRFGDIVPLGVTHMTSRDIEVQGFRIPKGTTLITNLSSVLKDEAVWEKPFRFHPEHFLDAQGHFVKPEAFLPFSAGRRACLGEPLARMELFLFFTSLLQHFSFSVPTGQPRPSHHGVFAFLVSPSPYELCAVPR
Procedure, shortened: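 P450-Glo luminescent screen: recombinant CYP2D6 enzyme–proluciferin substrate mix preincubated with compound 10 min at room temperature, then NADPH regeneration added for 1 h at room temperature. Detection reagent added for 20 min; luciferin light read as relative luminescence units.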

[6] = biological target: Cytochrome P450 2C9 (Homo sapiens) (UniProt P11712); test: Cytochrome P450 family 2 subfamily C member 9 (CYP2C9) small molecule antagonists: luciferase biochemical (cell-free) qHTS assay (AID 1645842; active = well fitted curve in the direction sought with a large enough effect in the repeat runs; an effect the other way counts as inactive or inconclusive; note: potency is the fitted concentration of half-maximal effect; nearly all actives have a fitted effect of over 55% in size)
Chain of Cytochrome P450 2C9 (Homo sapiens) (P11712 whole entry, looked up): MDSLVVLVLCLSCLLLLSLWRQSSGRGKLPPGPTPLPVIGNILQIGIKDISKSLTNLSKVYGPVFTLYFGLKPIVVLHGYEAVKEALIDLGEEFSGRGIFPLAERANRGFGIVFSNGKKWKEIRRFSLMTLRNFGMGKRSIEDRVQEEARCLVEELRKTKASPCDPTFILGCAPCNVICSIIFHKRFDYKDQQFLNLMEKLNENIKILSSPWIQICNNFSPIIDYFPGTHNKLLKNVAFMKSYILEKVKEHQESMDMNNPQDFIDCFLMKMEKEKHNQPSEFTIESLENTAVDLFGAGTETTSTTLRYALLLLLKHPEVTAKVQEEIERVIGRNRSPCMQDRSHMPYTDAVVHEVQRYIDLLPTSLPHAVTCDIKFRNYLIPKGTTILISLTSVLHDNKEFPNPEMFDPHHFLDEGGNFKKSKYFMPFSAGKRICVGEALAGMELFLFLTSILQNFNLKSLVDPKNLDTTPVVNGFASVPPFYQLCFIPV
Procedure, shortened: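 Luminescence, after 20 min with luciferin detection reagent, reflected CYP2C9 turnover during a 1 h NADPH-driven reaction at 37C. Enzyme-substrate mix contained 0.4% bovine serum albumin and was preincubated with compound 10 min at room temperature.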

[7] = biological target: N-terminal Xaa-Pro-Lys N-methyltransferase 1 (Homo sapiens) (UniProt Q9BV86); test: Confirmatory qHTS for Inhibitors of N-terminal methyltransferase 1 (NTMT1): MTaseGlo Assay (AID 1645874); settings: NTMT1 enzyme, MTase-Glo SAH luminescence; note: potency is the fitted concentration of half-maximal effect; nearly all actives have a fitted effect of over 65% in size
Chain of N-terminal Xaa-Pro-Lys N-methyltransferase 1 (Homo sapiens) (Q9BV86 whole entry, looked up): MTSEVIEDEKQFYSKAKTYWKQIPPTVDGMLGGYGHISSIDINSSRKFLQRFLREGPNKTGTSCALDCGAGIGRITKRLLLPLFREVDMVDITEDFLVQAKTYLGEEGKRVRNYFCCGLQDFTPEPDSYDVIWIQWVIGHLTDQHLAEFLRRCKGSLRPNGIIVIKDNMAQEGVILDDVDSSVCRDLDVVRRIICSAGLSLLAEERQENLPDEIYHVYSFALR
Procedure, shortened: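 Preincubation of NTMT1 (125 nM) plus SAM (100 uM) with test compounds lasted 15 min; methylation of 1 uM SPKRIA then proceeded 30 min in the dark at room temperature. Luciferase signal reported SAH produced.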

[8] = biological target: Catechol O-methyltransferase (Homo sapiens) (UniProt P21964); test: Confirmatory Screen for Target Class Profiling of Small Molecule Inhibitors of Methyltransferases (AID 1745852; calls by dose curve; note: potency is the fitted concentration of half-maximal effect); settings: MTase-Glo luminescence, SAH detection, recombinant enzyme; measured here: COMT max response; stronger effect = lower value
Chain of Catechol O-methyltransferase (Homo sapiens) (P21964 whole entry, looked up): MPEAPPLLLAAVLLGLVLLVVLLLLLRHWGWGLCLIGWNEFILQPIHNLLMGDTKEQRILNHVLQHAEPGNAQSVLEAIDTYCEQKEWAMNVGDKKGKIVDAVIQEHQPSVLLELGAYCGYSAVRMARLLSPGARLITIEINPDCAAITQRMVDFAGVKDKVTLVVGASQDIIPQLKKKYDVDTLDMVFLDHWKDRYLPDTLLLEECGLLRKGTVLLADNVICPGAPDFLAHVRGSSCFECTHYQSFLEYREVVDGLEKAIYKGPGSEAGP

[9] = biological target: Guanidinoacetate N-methyltransferase (Homo sapiens) (UniProt Q14353); test: as above; settings: activity change, negative = inhibition: at 57.3 µM (top of the series)

## CN(C)c1ccc(C(=O)NCCCCCCC(=O)NO)cc1
[1]
  Potency: inactive
[2]
  outcome: inactive
[3]
  Potency: 525 nM (active)
[4]
  Potency: 0.934 µM (active)

## CCCCCCCCc1ccc(CCC(N)(CO)CO)cc1
[1]
  Potency: inactive
[2]
  outcome: inactive
[3]
  Potency: 8330 nM (active)
[4]
  Potency: 8.33 µM (active)

## Cn1c(Nc2ccc(C(F)(F)F)cc2)nc2cc(Oc3ccnc(-c4ncc(C(F)(F)F)[nH]4)c3)ccc21
[1]
  Potency: inactive
[2]
  outcome: inactive
[3]
  Potency: 7.31 µM (active) and 5.25 µM (active)
[4]
  Potency: 8.2 µM (active) and 4.17 µM (active)

## C[C@@H](Cc1cc2c(c(C(N)=O)c1)N(CCCO)CC2)NCCOc1ccccc1OCC(F)(F)F
[1]
  Potency: inactive
[2]
  outcome: inactive
[3]
  Potency: inactive
[4]
  Potency: inactive

## O=C(Nc1cc2cc[nH]c2cn1)c1ccccc1
[1]
  Potency: inactive
[2]
  outcome: inactive
[5]
  Potency: 13.5 µM (active)
[6]
  Potency: 4.77 µM (active)
[7]
  Potency: 6.31 µM (active)
[3]
  Potency: 12900 nM (active)
[4]
  Potency: 9.16 µM (active)
[8]
  activity: -83.5%
[9]
  Potency: 19.2 µM (active)

## FC(F)c1nc2ccccc2n1-c1nc(N2CCOCC2)nc(N2CCOCC2)n1
[1]
  Potency: inactive
[2]
  outcome: inactive
[5]
  Potency: inactive
[6]
  Potency: 1.69 µM (active)
[3]
  Potency: 57.8 nM (active) and 41.7 nM (active)
[4]
  Potency: 72.8 nM (active) and 105 nM (active)

## CC(C)(C)c1nc2c3cc[nH]c(=O)c3c3cc(F)ccc3c2[nH]1
[1]
  Potency: inactive
[2]
  outcome: inactive
[3]
  Potency: 662 nM (active)
[4]
  Potency: 0.468 µM (active)

## CCNC(=O)c1cc2c(-c3cc(OCCN4CCCC4)c(Cl)cc3Cl)nc(N)nc2s1
[1]
  Potency: inactive
[2]
  outcome: inactive
[3]
  Potency: 512 nM (active)
[4]
  Potency: 0.512 µM (active)

## CCNC(=O)Nc1ccc(-c2nc3c(c(N4CCOC[C@H]4C)n2)CCN(C2COC2)C3)cc1
[1]
  Potency: inactive
[2]
  outcome: inactive
[3]
  Potency: 731 nM (active)
[4]
  Potency: 1.3 µM (active)

## COc1cc(C(=O)NC2CCN(C)CC2)ccc1Nc1ncc2c(n1)N(C1CCCC1)CCC(=O)N2C(C)C
[1]
  Potency: inactive
[2]
  outcome: inactive
[3]
  Potency: 13200 nM (active)
[4]
  Potency: 10.5 µM (active)

## COc1cc2c(Nc3ccc(Cl)c(Cl)c3F)ncnc2cc1OCC1C[C@@H]2CN(C)C[C@H]2C1
[1]
  Potency: inactive
[2]
  outcome: inactive
[8]
  activity: -71.6%
[9]
  Potency: 21.5 µM (active)

## CC(C)N(CC[C@H](c1ccccc1)c1cc(CO)ccc1O)C(C)C
[2]
  outcome: inactive

## Cc1nc(NC(=O)N2CCC[C@@H]2C(N)=O)sc1-c1ccnc(C(C)(C)C(F)(F)F)c1
[2]
  outcome: inactive

## COc1cc(C)c(Sc2cnc(NC(=O)c3ccc(CNC(C)C(C)(C)C)cc3)s2)cc1C(=O)N1CCN(C(C)=O)CC1 (stereo unspecified)
[2]
  outcome: inactive
[3]
  Potency: 7420 nM (active)
[4]
  Potency: 4.68 µM (active)

## O=c1c(O)c(-c2ccc(O)c(O)c2)oc2cc(O)ccc12
[2]
  outcome: inactive

## CC(=O)N1CCN(c2ccc(OCc3nn(C)c(C)c3-c3cccc4c(CCCOc5cccc6ccccc56)c(C(=O)O)n(Cc5cccnc5)c34)cc2)CC1
[2]
  outcome: inactive

## CC(=O)NCC(=O)N1[C@H]2CC[C@H]1c1cc(Nc3ncc(C(F)(F)F)c(NC4CCC4)n3)ccc12
[2]
  outcome: inactive

## CCN(CC)CCCCNc1ncc2c(n1)N(C)C(=O)N(c1c(Cl)c(OC)cc(OC)c1Cl)C2
[2]
  outcome: inactive
[3]
  Potency: 14800 nM (active)
[4]
  Potency: 13.2 µM (active)

## COC(=O)[C@@H]1[C@H]2C[C@@H]3c4[nH]c5ccccc5c4CCN3C[C@@H]2CC[C@@H]1O
[2]
  outcome: inactive

## CC(=O)O[C@]1(C(C)=O)CC[C@H]2[C@@H]3C=C(C)C4=CC(=O)CC[C@]4(C)[C@@H]3CC[C@@]21C
[2]
  outcome: inactive

## CON=C(C(=O)N[C@@H]1C(=O)N2C(C(=O)O)=C(Cn3ccc(=N)n3CCO)CS[C@H]12)c1csc(N)n1
[2]
  outcome: inactive

## COc1cccc2c1C(=O)c1c(O)c3c(c(O)c1C2=O)C[C@@](O)(C(C)=O)C[C@H]3O[C@H]1C[C@H](N)[C@H](O)[C@H](C)O1
[2]
  outcome: inactive

## O=C(NCc1ccccc1)[C@H](Cc1ccccc1)NC(=O)[C@@H]1O[C@@H]1C(=O)NCCc1ccc(O)cc1
[2]
  outcome: inactive

## CNC(=O)Nc1ccc(-c2nc(N3CC4CCC(C3)O4)c3cnn(C4CCC5(CC4)OCCO5)c3n2)cc1
[1]
  Potency: inactive
[3]
  Potency: 74.2 nM (active)
[4]
  Potency: 0.118 µM (active)

## C=C1CCC2[C@](C)(CO)C(O)CC[C@]2(C)C1CC=C1C(=O)OCC1O (stereo partly specified)
[2]
  outcome: inactive

## O=C1NC(=O)[C@@H](c2cn3c4c(cccc24)CCC3)[C@H]1c1c[nH]c2ccccc12
[2]
  outcome: inactive

## Cc1ccc([N+](=O)[O-])cc1S(=O)(=O)N(C)N=Cc1cnc2ccc(Br)cn12
[2]
  outcome: inactive

## C=C[C@@H]1CN2CCC1C[C@H]2[C@H](O)c1ccnc2ccc(OC)cc12 (stereo partly specified)
[2]
  outcome: inactive

## c1cc(CN2CCCNCCNCCCNCC2)ccc1CN1CCCNCCNCCCNCC1
[1]
  Potency: inactive
[2]
  outcome: inactive
[4]
  Potency: inactive

## COc1ccc(CCC(=O)c2c(O)cc(O[C@@H]3O[C@H](CO)[C@@H](O)[C@H](O)[C@@H]3O[C@@H]3O[C@@H](C)[C@H](O)[C@@H](O)[C@@H]3O)cc2O)cc1O
[2]
  outcome: inactive

## CO[C@@H]1[C@@H](O)[C@H](O)[C@@H](n2c3c(Cl)cccc3c3c4c(c5c6cccc(Cl)c6[nH]c5c32)C(=O)NC4=O)O[C@@H]1CO
[2]
  outcome: inactive

## C=CCNC1=C2C[C@@H](C)C[C@H](OC)[C@@H](O)[C@@H](C)C=C(C)[C@H](OC(N)=O)[C@@H](OC)C=CC=C(C)C(=O)NC(=CC1=O)C2=O
[2]
  outcome: inactive

## C[C@H](CCC(=O)O)[C@H]1CC[C@H]2[C@@H]3[C@H](O)C[C@@H]4C[C@H](O)CC[C@]4(C)[C@@H]3CC[C@]12C
[2]
  outcome: inactive

## C[C@]12CC[C@@H]3c4ccc(O)cc4CC[C@H]3[C@H]1CC[C@H]2O
[2]
  outcome: inactive

## C=C1C(=O)O[C@H]2[C@@H]1CCC(C)=CCC[C@@]1(C)O[C@@H]21
[2]
  outcome: inactive

## CCc1ccc(C(=O)Nc2cc(CN3CCN(C)CC3)cc(C(F)(F)F)c2)cc1C#Cc1cnc2ccnn2c1
[1]
  Potency: inactive
[3]
  Potency: 5.78 µM (active) and 5.25 µM (active)
[4]
  Potency: 5.15 µM (active) and 4.17 µM (active)
